Experimental data reported in PubChem BioAssay (EPA / NIEHS).
Records with an inconclusive call do not appear. Activity calls are given as the source filed them. How the source made its calls: active means hit-call score of the fitted dose curve at least 0.9, where 1 is the maximum; inconclusive means response in the unintended direction; inactive means score below 0.9.

Columns and labels:
[1] = target: human Acid Phosphatase 1 (ACP1), ACP1 (gene 52) (UniProt P24666); assay: NVS_ENZ_hACP1: NovaScreen (NVS) Enzymatic Assay for human Acid Phosphatase 1 (ACP1) (AID 2283136)
Sequence of human Acid Phosphatase 1 (ACP1), ACP1 (gene 52) (P24666 whole entry, looked up): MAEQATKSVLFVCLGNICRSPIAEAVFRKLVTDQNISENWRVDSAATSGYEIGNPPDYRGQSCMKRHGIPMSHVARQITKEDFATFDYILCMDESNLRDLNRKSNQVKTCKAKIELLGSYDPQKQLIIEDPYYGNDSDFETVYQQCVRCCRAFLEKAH
Procedure, shortened: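 Recombinant enzyme expressed in Sf9 cells, tested cell-free; activity read by fluorescence with electrophoretic mobility shift separation of substrate and product, 1.5 h after dosing. Primary screen in duplicate at 25 uM, actives then run in concentration series; loss of signal versus DMSO.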

[2] = target: human Aurora Kinase A - serine/threonine-protein Kinase 6 (AurA), AURKA (gene 6790) (UniProt O14965); assay: NVS_ENZ_hAurA: NovaScreen (NVS) Enzymatic Assay for human Aurora Kinase A - serine/threonine-protein Kinase 6 (AurA) (AID 2283142)
Sequence of human Aurora Kinase A - serine/threonine-protein Kinase 6 (AurA), AURKA (gene 6790) (O14965 whole entry, looked up): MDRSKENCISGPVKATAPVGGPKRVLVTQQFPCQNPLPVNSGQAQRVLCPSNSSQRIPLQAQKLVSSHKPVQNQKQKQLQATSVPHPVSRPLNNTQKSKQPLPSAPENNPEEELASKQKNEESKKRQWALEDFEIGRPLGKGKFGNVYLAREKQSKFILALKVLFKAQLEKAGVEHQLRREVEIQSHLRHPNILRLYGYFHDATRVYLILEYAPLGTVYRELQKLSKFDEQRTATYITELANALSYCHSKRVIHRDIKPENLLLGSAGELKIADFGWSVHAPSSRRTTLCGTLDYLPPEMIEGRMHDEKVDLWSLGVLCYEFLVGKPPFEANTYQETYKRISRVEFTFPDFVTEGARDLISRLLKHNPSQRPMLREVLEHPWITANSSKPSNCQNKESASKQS
Procedure, shortened: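 Cell-free enzymatic assay with human Aurora A, 1 hour after dosing. Fluorescent substrate turnover detected after electrophoretic mobility shift separation of substrate and product. Screened at 25 uM, actives retested in concentration-response up to 50 uM.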

CDK2 (gene 1017) = CDK2 (gene 1017) (UniProt P24941); assay: NVS_ENZ_hCDK2: NovaScreen (NVS) Enzymatic Assay for human Cyclin-Cependent Kinase 2 (CDK2) (AID 2283144)
Procedure, shortened: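 Cell-free recombinant human CDK2 with fluorescent substrate, product separated by electrophoretic mobility shift; 1 hr read. Primary screen at 25 uM in duplicate, actives retested in concentration-response up to 50 uM; loss of signal versus DMSO.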

[3] = target: human Beta-secretase (BACE), BACE1 (gene 23621) (UniProt P56817); assay: NVS_ENZ_hBACE: NovaScreen (NVS) Enzymatic Assay for human Beta-secretase (BACE) (AID 2283140);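 further: hits are inhibitors that reduce fluorescent substrate signal versus DMSO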
Sequence of human Beta-secretase (BACE), BACE1 (gene 23621) (P56817 whole entry, looked up): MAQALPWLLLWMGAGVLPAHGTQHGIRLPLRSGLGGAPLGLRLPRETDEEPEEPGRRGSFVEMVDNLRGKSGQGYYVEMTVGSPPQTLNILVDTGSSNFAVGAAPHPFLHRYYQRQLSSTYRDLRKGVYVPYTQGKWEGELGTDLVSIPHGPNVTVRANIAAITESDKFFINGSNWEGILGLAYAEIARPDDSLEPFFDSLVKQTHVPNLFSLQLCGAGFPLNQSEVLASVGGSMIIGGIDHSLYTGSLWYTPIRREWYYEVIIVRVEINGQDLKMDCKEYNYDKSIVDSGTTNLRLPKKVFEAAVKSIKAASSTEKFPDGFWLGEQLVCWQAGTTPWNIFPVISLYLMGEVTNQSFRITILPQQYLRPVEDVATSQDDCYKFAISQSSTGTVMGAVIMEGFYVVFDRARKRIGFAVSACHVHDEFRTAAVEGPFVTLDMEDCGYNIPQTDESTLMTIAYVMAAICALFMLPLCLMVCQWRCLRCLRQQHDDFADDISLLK
Procedure, shortened: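 Compounds were first tested in duplicate at 25 uM, then actives in concentration series, against recombinant BACE1 from SF9 cells. Enzyme activity was measured by fluorescence intensity 1 hour after dosing, with DMSO as negative control.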

[4] = target: human Caspase 2 (CASP2), CASP2 (gene 835) (UniProt P42575); assay: NVS_ENZ_hCASP2: NovaScreen (NVS) Enzymatic Assay for human Caspase 2 (CASP2) (AID 2283135)
Sequence of human Caspase 2 (CASP2), CASP2 (gene 835) (P42575 whole entry, looked up): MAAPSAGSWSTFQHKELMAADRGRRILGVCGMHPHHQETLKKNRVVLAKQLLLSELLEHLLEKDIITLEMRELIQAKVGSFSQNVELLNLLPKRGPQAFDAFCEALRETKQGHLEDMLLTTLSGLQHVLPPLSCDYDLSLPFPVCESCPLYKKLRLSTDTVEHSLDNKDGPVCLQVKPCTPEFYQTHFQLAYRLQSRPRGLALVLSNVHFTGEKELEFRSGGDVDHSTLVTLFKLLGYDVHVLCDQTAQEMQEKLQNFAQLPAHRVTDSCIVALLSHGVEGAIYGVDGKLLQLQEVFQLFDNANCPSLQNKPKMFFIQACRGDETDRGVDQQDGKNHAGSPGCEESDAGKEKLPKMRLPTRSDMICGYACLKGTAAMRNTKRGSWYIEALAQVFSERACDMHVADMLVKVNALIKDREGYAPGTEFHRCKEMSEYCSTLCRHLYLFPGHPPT
Procedure, shortened: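 E. coli-expressed enzyme in a cell-free protease assay, fluorescence read 1 h after dosing. Compounds at 25 uM in duplicate, with concentration-response up to 50 uM for hits; loss of signal against DMSO baseline.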

[5] = target: human Caspase 5 (CASP5), CASP5 (gene 838) (UniProt P51878); assay: NVS_ENZ_hCASP5: NovaScreen (NVS) Enzymatic Assay for human Caspase 5 (CASP5) (AID 2283137)
Sequence of human Caspase 5 (CASP5), CASP5 (gene 838) (P51878 whole entry, looked up): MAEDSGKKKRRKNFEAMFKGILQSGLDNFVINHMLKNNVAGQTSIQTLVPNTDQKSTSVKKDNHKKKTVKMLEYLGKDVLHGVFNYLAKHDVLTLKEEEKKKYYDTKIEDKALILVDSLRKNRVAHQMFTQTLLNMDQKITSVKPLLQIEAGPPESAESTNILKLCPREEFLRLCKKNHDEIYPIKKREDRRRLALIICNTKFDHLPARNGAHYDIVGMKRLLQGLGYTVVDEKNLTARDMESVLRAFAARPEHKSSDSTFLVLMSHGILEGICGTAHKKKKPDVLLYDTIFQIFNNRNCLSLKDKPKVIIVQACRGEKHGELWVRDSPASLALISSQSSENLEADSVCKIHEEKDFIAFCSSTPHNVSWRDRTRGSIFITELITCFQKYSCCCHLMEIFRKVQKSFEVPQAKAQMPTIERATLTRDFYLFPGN
Experimental: (§1) NVS_ENZ_hCASP5 is a biochemical, single-readout assay that uses extracted gene-proteins from E. coli in a cell-free assay. Measurements were taken 2 hours after chemical dosing in a 96-well plate.NVS_ENZ_hCASP5 is one of one assay component(s) measured or calculated from the NVS_ENZ_hCASP5 assay. It is designed to make measurements of enzyme activity, a form of enzyme reporter, as detected with fluorescence intensity signals by Fluorescence technology.Data from the assay component NVS_ENZ_hCASP5 was analyzed into 1 assay endpoint. This assay endpoint, NVS_ENZ_hCASP5, was analyzed in the positive analysis fitting direction relative to DMSO as the negative control and baseline of activity. Using a type of enzyme reporter, loss-of-signal activity can be used to understand changes in the enzymatic activity as they relate to the gene CASP5. Furthermore, this assay endpoint can be referred to as a primary readout, because this assay has produced multiple assay endpoints where this one serves a enzymatic activity function. To generalize the intended target to other relatable targets, this assay endpoint is annotated to the protease intended target family, where the subfamily is cysteine protease.
Binding assays used specific radioligands (tritiated, iodinated) with non-radioactive competitive displacement ligands in agonist or antagonist protocols (as indicated) and various reference compounds and inhibitors to titrate specific binding to receptors and transporters. Most enzyme assays (CYPs, kinases, phosphatases, proteases, HDACs) used recombinant protein and specific substrates (fluorescence mostly, some colorimetric and radioactive) and inhibitors, followed by a biochemical separation of substrate and product. All assays for the biochemical HTS were initially run in duplicate at a single concentration (10 uM for CYP450 assays and 25 uM for all others). Assay-chemical combinations meeting a pre-defined threshold (e.g., 30% inhibition and other criteria defined below) were then run in singleton concentration-response format with maximum concentration of 20 uM for CYPs and 50 uM for all others. Each assay was run with positive and negative controls, and concurrent controls on every plate. The follow-up (secondary) screen tested active chemical-pairs in concentration series, as well as a few additional assays not tested in the primary screen, some selected negative inactives, and several cases re-run in the concentration series for confirmatory purposes.

[6] = target: human AKT serine/threonine Kinase 1 (AKT1), AKT1 (gene 207) (UniProt P31749); assay: NVS_ENZ_hAKT1: NovaScreen (NVS) Enzymatic Assay for human AKT serine/threonine Kinase 1 (AKT1) (AID 2283138)
Sequence of human AKT serine/threonine Kinase 1 (AKT1), AKT1 (gene 207) (P31749 whole entry, looked up): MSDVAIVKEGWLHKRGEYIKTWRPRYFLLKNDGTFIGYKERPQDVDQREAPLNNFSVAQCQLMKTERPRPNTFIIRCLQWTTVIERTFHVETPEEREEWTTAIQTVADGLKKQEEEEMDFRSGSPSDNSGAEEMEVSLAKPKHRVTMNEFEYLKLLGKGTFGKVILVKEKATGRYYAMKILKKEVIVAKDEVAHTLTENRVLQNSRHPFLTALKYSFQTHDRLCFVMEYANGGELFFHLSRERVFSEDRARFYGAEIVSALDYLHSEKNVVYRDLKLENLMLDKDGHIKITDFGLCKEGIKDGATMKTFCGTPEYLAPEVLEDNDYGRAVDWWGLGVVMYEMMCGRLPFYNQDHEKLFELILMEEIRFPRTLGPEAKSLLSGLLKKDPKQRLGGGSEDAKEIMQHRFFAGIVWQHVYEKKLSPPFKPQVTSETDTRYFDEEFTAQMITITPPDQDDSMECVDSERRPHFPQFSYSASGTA
Procedure, shortened: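 Recombinant AKT1, specific substrate, cell-free; 1 h; fluorescence intensity/electrophoretic mobility shift. Duplicate single-point 25 uM, then singleton CRC max 50 uM. DMSO = negative control/baseline; signal loss = inhibition.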

[7] = target: human AKT serine/threonine Kinase 2 (AKT2), AKT2 (gene 208) (UniProt P31751); assay: NVS_ENZ_hAKT2: NovaScreen (NVS) Enzymatic Assay for human AKT serine/threonine Kinase 2 (AKT2) (AID 2283141)
Sequence of human AKT serine/threonine Kinase 2 (AKT2), AKT2 (gene 208) (P31751 whole entry, looked up): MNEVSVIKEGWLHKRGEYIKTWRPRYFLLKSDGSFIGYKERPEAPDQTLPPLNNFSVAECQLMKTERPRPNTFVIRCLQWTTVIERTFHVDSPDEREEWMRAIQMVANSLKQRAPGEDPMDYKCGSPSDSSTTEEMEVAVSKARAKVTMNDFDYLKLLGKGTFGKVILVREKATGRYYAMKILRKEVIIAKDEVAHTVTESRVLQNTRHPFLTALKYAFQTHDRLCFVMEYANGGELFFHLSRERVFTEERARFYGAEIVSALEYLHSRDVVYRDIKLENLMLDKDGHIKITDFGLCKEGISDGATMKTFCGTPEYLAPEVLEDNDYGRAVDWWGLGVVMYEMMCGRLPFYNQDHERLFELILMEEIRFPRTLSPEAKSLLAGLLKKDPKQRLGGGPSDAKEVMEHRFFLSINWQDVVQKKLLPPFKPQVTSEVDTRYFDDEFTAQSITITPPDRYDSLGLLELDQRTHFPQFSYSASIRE
Procedure, shortened: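 Cell-free fluorescence/electrophoretic mobility shift readout of recombinant human AKT2 activity, 1 h after chemical dosing. Duplicate primary screen at 25 uM, then singleton concentration-response up to 50 uM; loss of signal versus DMSO baseline.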

[8] = target: human Casein Kinase 1-delta (CK1D), CSNK1D (gene 1453) (UniProt P48730); assay: NVS_ENZ_hCK1D: NovaScreen (NVS) Enzymatic Assay for human Casein Kinase 1-delta (CK1D) (AID 2283148)
Sequence of human Casein Kinase 1-delta (CK1D), CSNK1D (gene 1453) (P48730 whole entry, looked up): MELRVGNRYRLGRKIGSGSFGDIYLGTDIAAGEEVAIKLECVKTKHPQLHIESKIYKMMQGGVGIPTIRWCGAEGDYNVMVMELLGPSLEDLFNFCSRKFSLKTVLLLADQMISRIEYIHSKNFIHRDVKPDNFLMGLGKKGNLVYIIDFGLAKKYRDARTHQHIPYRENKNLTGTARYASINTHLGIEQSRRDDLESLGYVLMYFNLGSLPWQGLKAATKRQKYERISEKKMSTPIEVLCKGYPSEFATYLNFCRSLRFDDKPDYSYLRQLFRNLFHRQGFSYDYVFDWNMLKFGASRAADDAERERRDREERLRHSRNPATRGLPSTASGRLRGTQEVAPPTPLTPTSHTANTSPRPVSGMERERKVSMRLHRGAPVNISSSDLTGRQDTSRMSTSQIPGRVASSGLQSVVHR
Experimental: NVS_ENZ_hCK1D is a biochemical, single-readout assay that uses extracted gene-proteins in a cell-free assay. Measurements were taken 1 hour after chemical dosing in a 384-well plate.NVS_ENZ_hCK1D is one of one assay component(s) measured or calculated from the NVS_ENZ_hCK1D assay. It is designed to make measurements of enzyme activity, a form of enzyme reporter, as detected with fluorescence intensity signals by Fluorescence and electrophoretic mobility shift technology.Data from the assay component NVS_ENZ_hCK1D was analyzed into 1 assay endpoint. This assay endpoint, NVS_ENZ_hCK1D, was analyzed in the positive analysis fitting direction relative to DMSO as the negative control and baseline of activity. Using a type of enzyme reporter, loss-of-signal activity can be used to understand changes in the enzymatic activity as they relate to the gene CSNK1D. Furthermore, this assay endpoint can be referred to as a primary readout, because this assay has produced multiple assay endpoints where this one serves a enzymatic activity function. To generalize the intended target to other relatable targets, this assay endpoint is annotated to the kinase intended target family, where the subfamily is serine/threonine kinase. […]

[9] = target: human Caspase 8 (CASP8), CASP8 (gene 841) (UniProt Q14790); assay: NVS_ENZ_hCASP8: NovaScreen (NVS) Enzymatic Assay for human Caspase 8 (CASP8) (AID 2283146)
Sequence of human Caspase 8 (CASP8), CASP8 (gene 841) (Q14790 whole entry, looked up): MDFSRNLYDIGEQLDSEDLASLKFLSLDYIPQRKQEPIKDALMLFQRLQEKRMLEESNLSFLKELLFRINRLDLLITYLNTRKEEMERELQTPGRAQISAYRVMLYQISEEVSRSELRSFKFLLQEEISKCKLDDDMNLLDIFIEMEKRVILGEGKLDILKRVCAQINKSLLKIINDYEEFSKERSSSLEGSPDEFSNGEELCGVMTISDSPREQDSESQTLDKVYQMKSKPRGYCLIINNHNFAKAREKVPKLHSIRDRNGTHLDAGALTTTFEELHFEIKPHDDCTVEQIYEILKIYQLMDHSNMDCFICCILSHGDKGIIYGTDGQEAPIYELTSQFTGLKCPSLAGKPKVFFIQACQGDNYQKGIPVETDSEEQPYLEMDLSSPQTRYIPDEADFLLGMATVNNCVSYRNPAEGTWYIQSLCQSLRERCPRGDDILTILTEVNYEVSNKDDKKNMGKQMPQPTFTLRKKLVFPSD
Experimental: as §1, with “NVS_ENZ_hCASP8” for “NVS_ENZ_hCASP5”, “1 hour” for “2 hours”, “plate.NVS_ENZ_hCASP8” for “plate.NVS_ENZ_hCASP5”, “NVS_ENZ_hCASP8,” for “NVS_ENZ_hCASP5,”, “Using a type of enzyme reporter, loss-of-signal activity can be used to understand changes in the enzymatic activity as they relate to the gene CASP5.” left out, “To generalize the intended target to other relatable targets, this assay endpoint is annotated to the protease intended target family, where the subfamily is cysteine protease.” left out
Binding assays used specific radioligands (tritiated, iodinated) with non-radioactive competitive displacement ligands in agonist or antagonist protocols (as indicated) and various reference compounds and inhibitors to titrate specific binding to receptors and transporters. Most enzyme assays (CYPs, kinases, phosphatases, proteases, HDACs) used recombinant protein and specific substrates (fluorescence mostly, some colorimetric and radioactive) and inhibitors, followed by a biochemical separation of substrate and product. […]

N#Cc1cccnc1
outcome [1]: inactive | outcome [2]: inactive | outcome (CDK2 (gene 1017)): inactive

CN(C)C(=S)S
outcome [3]: inactive

Clc1cccc(Cl)c1Cl
outcome [4]: inactive | outcome [1]: inactive | outcome [2]: inactive

O=C(Cc1ccccc1)OCCc1ccccc1
AC50 [3]: 25 µM (active)

Nc1ccc(N)cc1
AC50 [5]: 5.42 µM (active) | AC50 [3]: 15.1 µM (active)

COc1ccccc1N
outcome [6]: inactive | outcome [7]: inactive

CCCCCCCCCCCCOS(=O)(=O)O
AC50 [2]: 28.5 µM (active)

O=C(N[C@H]1CN2CCC1CC2)c1ccc2c(c1)OCCO2
outcome [4]: inactive | outcome [3]: inactive | outcome [2]: inactive

CCCCCCCCCCCCc1cccc(S(=O)(=O)O)c1
outcome [1]: inactive | AC50 [6]: 35 µM (active) | AC50 [3]: 0.428 µM (active) | AC50 [2]: 16.1 µM (active) | AC50 [8]: 28.6 µM (active)

BrCCCCBr
outcome [3]: inactive

Nc1c(Oc2ccccc2)cc(O)c2c1C(=O)c1ccccc1C2=O
AC50 [5]: 0.133 µM (active) | AC50 [3]: 5.73 µM (active)

Oc1cc(Cl)c(Cl)cc1Cl
outcome [6]: inactive

O=c1oc2ccccc2c(O)c1C(CC(O)c1ccc(-c2ccc(Br)cc2)cc1)c1ccccc1 (stereo not given)
AC50 [5]: 9.45 µM (active)

CC(C)O.CC(C)O.OCCN(CCO)CCO.OCCN(CCO)CCO.[Ti]
AC50 [4]: 3.12 µM (active) | AC50 [5]: 1.81 µM (active) | AC50 [6]: 0.00319 µM (active) | AC50 [3]: 7.67 µM (active) | AC50 [7]: 3.46 µM (active) | AC50 [2]: 4.96 µM (active) | AC50 (CDK2 (gene 1017)): 0.003 µM (active) | AC50 [9]: 1.13 µM (active) | AC50 [8]: 10.8 µM (active)
